Assay results published in PubChem BioAssay (EPA / NIEHS).
Results filed as inconclusive are left out. More than one record can exist for a structure, and the calls need not agree. Active and inactive are the calls of the source. The calls were made as follows, unless noted: active = hit-call score of the fitted dose curve at least 0.9, where 1 is the maximum; inconclusive = response in the unintended direction; inactive = score below 0.9.

Experiments:
[1] = target: human Dopamine Transporter (DAT), SLC6A3 (gene 6531) (UniProt Q01959); test: NVS_TR_hDAT: NovaScreen (NVS) Transporter Assay for human Dopamine Transporter (DAT) (AID 2283374);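 also: activity means loss of bound radioligand signal relative to DMSO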
Outline: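 Cell-free radioligand displacement binding at human DAT, 1 h after dosing, with filtration and scintillation counting. Primary screen in duplicate at 25 uM, actives then in concentration series. Loss of bound signal versus DMSO scored.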

[2] = target: human Norepinephrine Transporter (NET), SLC6A2 (gene 6530) (UniProt P23975); test: NVS_TR_hNET: NovaScreen (NVS) Transporter Assay for human Norepinephrine Transporter (NET) (AID 2283377);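 as to AC50: displacement of radioligand from human NET seen as loss of scintillation signal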
Outline: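 Cell-free radioligand binding using CHO-derived membrane protein expressing human NET, read by filter scintillation counting 1 h after dosing; loss of signal vs DMSO. Initial duplicate screen at 25 uM, actives retested in concentration series.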

[3] = target: Estrogen receptor (Homo sapiens) (UniProt P03372); test: OT_ERa_GFPERaERE_0480: Odyssey Thera (OT) 8-hour HeLa Transcription Induction Assay for Estrogen Receptor (AID 2283381; active = hit-call score of the fitted dose curve at least 0.9, where 1 is the maximum; inactive = score below 0.9)
Outline: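 HeLa cells dosed with compound and imaged by fluorescence microscopy at 8 h; GFP induction from an ERE reporter quantified by high-content image analysis and fitted as gain of signal against DMSO baseline.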

[4] = target: Agonist Androgen Response Element (ARE), AR (gene 367) (UniProt P10275); test: OT_AR_ARELUC_AG_1440: Odyssey Thera (OT) 24-hour CHO-K1 Luciferase Assay for Agonist Androgen Response Element (ARE) (AID 2283379)
Outline: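 CHO-K1 cells carrying an ARE-driven luciferase reporter were exposed to compounds for 24 h. Luminescence was then read after adding a D-luciferin/ATP mix, and activity was scored as a gain in signal over DMSO vehicle.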

[5] = target: human Serotonin Transporter (SERT), SLC6A4 (gene 6532) (UniProt P31645); test: NVS_TR_hSERT: NovaScreen (NVS) Transporter Assay for human Serotonin Transporter (SERT) (AID 2283372)
Outline: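 Radioligand binding to native SERT in human platelet membranes, read by filter-based scintillation counting 1 h after dosing. Primary screen in duplicate at 25 uM; actives followed up in concentration series; loss of signal versus DMSO baseline.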

[6] = target: rat Serotonin Transporter (SERT), Slc6a4 (gene 25553) (UniProt P31652); test: NVS_TR_rSERT: NovaScreen (NVS) Transporter Assay for rat Serotonin Transporter (SERT) (AID 2283375)
Outline: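 Using rat forebrain membrane SERT, test chemicals compete with a radioligand for 1 hour, and bound counts are taken by filter-based scintillation. Screening starts at 25 uM in duplicate, followed by concentration series for actives.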

[7] = target: Norway rat Vesicular Monoamine Transporter (VMAT2), neurotransmitter transporter, Slc18a2 (gene 25549) (UniProt Q01827); test: NVS_TR_rVMAT2: NovaScreen (NVS) Transporter Assay for Norway rat Vesicular Monoamine Transporter (VMAT2), neurotransmitter transporter (AID 2283376);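 also: actives lower the bound radioligand signal below the DMSO level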
Outline: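 Radioligand displacement binding on rat forebrain tissue preparation, filter-based scintillation read-out 1 hour after dosing. Primary screen in duplicate at 25 uM, then concentration series for actives; loss of signal versus DMSO.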

[8] = target: Estrogen receptor beta (Homo sapiens) (UniProt Q92731); test: OT_ER_ERbERb_1440: Odyssey Thera (OT) 24-hour HEK293T Protein-Complementation Assay for Estrogen Receptor-beta/-beta Homodimer (AID 2283380);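 also: scored as signal increase over DMSO baseline for both agonists and antagonists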
Outline: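 HEK293T cells stably expressing ER beta LBD (aa 310-547) homodimer fragment-complementation reporter, dosed 24 h. Cells formaldehyde-fixed, Draq5-stained; gain in nuclear (agonist) or nuclear plus cytoplasmic (antagonist) fluorescence versus DMSO read by laser scanning cytometry.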

[9] = tested on: rat Norepinephrine Transporter (NET), gene 83511; test: NVS_TR_rNET: NovaScreen (NVS) Transporter Assay for rat Norepinephrine Transporter (NET) (AID 2283373)
Outline: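 Rat forebrain membranes; radioligand binding measured by filter-based scintillation counting 1 hour after dosing. Loss of specific binding versus DMSO baseline scored; primary screen in duplicate at 25 uM, actives followed up in concentration series.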

Estrogen receptor (Homo sapiens), sequence (P03372 whole entry, looked up): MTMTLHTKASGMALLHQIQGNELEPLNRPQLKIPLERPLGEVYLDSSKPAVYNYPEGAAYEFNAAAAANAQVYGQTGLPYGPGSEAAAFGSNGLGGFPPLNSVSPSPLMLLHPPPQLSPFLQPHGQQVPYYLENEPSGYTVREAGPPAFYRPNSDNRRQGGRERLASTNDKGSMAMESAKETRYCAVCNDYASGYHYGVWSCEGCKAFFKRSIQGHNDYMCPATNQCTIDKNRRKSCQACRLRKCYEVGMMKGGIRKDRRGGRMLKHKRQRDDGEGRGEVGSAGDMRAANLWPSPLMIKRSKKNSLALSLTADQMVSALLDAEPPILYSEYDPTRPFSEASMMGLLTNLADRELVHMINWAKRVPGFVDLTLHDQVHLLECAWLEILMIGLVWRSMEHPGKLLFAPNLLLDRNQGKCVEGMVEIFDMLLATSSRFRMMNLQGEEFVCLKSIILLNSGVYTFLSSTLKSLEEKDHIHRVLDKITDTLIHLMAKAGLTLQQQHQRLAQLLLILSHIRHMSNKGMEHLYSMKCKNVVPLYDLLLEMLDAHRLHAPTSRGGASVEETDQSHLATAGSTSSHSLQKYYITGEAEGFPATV
human Dopamine Transporter (DAT), SLC6A3 (gene 6531), sequence (Q01959 whole entry, looked up): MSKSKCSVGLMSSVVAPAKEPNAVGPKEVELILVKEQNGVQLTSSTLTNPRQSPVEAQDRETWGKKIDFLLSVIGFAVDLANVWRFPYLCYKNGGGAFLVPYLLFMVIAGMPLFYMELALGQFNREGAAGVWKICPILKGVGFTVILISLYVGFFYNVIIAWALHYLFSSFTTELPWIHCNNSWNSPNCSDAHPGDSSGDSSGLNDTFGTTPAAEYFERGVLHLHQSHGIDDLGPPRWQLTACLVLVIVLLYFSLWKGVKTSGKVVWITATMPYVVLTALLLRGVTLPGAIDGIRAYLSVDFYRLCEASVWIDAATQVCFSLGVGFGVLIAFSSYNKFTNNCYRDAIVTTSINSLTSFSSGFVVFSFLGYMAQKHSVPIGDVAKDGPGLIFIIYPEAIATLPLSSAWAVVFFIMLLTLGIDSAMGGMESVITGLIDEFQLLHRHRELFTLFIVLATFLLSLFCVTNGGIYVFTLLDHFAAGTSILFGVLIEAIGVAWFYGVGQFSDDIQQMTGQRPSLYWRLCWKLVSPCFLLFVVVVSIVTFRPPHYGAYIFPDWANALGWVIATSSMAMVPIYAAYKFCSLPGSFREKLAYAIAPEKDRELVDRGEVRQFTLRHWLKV
human Norepinephrine Transporter (NET), SLC6A2 (gene 6530), sequence (P23975 whole entry, looked up): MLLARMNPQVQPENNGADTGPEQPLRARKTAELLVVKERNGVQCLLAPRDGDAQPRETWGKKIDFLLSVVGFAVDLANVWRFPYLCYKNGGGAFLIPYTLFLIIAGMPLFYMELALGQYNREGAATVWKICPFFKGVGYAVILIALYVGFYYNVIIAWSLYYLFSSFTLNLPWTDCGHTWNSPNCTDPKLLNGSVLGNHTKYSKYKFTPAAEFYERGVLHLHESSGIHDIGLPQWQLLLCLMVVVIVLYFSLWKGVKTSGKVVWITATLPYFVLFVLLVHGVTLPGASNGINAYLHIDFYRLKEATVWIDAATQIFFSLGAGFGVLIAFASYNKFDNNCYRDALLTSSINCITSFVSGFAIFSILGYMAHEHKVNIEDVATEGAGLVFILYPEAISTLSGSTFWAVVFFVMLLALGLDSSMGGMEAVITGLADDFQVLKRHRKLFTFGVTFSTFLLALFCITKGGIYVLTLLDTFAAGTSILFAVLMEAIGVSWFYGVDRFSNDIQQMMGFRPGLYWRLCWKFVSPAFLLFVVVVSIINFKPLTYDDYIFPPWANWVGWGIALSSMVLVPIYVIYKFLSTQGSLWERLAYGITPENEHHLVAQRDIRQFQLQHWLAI
Estrogen receptor beta (Homo sapiens), sequence (Q92731 whole entry, looked up, the tested form may be a part): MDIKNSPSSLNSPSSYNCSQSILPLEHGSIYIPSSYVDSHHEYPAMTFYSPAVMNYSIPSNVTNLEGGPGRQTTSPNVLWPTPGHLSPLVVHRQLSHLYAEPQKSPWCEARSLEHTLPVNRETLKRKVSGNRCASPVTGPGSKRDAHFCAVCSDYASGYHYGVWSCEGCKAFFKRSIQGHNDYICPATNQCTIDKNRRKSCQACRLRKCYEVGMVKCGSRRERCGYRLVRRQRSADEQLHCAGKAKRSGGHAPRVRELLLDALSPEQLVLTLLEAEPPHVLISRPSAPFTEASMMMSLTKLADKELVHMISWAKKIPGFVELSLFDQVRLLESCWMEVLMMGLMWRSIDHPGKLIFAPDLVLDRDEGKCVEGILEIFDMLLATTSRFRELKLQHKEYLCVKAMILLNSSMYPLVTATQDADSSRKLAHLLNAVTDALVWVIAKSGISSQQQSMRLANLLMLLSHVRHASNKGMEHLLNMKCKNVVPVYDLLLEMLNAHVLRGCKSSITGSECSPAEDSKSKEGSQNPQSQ
Agonist Androgen Response Element (ARE), AR (gene 367), sequence (P10275 whole entry, looked up): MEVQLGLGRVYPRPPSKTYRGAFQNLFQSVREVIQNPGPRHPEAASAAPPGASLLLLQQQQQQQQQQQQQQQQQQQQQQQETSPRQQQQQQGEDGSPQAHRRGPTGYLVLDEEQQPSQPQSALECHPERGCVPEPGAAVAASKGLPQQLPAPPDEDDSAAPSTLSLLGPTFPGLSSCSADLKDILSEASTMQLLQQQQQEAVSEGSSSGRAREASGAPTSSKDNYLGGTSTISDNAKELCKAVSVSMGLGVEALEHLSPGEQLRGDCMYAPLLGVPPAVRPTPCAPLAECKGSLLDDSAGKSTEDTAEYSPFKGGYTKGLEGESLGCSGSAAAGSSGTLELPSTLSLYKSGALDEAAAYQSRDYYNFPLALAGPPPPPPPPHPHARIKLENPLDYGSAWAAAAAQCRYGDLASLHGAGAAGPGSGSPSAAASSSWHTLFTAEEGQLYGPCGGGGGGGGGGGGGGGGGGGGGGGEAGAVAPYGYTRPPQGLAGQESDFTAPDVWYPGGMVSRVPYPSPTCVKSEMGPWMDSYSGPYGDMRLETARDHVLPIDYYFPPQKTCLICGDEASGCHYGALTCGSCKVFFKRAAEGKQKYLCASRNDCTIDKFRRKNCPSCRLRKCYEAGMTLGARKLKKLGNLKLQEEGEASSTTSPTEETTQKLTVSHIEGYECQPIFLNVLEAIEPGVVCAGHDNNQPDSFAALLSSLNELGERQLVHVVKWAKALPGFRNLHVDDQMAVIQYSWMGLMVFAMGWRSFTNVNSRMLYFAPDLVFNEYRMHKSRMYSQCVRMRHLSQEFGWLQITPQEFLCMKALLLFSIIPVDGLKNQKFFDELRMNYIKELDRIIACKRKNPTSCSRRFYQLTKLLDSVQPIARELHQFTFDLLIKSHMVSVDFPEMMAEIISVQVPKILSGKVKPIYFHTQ
rat Serotonin Transporter (SERT), Slc6a4 (gene 25553), sequence (P31652 whole entry, looked up): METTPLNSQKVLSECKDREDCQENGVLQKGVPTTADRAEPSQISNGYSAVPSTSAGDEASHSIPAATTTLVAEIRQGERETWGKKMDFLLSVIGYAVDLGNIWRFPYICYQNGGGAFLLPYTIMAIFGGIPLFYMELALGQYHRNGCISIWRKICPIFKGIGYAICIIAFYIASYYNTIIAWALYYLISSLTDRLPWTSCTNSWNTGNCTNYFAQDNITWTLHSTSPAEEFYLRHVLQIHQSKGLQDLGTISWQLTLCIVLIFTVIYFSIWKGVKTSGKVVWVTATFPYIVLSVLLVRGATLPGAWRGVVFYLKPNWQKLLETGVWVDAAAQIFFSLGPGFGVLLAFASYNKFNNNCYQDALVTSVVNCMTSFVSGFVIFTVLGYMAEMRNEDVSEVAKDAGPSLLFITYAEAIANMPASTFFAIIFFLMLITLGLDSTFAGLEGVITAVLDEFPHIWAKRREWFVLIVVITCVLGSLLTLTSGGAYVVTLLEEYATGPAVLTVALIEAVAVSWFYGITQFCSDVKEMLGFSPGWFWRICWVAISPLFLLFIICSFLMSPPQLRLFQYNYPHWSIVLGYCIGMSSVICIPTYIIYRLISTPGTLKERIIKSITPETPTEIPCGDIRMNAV
Norway rat Vesicular Monoamine Transporter (VMAT2), neurotransmitter transporter, Slc18a2 (gene 25549), sequence (Q01827 whole entry, looked up): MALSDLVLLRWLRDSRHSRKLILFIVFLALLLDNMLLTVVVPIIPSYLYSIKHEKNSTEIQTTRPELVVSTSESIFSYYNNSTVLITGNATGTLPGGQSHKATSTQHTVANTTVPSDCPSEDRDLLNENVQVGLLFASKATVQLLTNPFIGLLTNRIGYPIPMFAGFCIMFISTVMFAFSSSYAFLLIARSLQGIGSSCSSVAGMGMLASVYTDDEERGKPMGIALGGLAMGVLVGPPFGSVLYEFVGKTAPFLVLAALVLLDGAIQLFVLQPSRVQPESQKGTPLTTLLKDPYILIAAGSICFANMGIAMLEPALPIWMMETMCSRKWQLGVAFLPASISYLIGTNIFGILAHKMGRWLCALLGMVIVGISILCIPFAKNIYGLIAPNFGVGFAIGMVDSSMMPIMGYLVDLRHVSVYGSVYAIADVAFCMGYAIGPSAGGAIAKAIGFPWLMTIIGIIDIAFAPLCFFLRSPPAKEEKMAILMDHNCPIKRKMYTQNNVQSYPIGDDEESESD

## CC[C@H](C)[C@H]1O[C@]2(C=C[C@@H]1C)C[C@@H]1C[C@@H](C/C=C(\C)[C@@H](O[C@H]3C[C@H](OC)[C@@H](O[C@H]4C[C@H](OC)[C@@H](O)[C@H](C)O4)[C@H](C)O3)[C@@H](C)/C=C/C=C3\CO[C@@H]4[C@H](O)C(C)=C[C@@H](C(=O)O1)[C@]34O)O2 (tested in a mixture with another compound)
[1]
  AC50: 11.3 µM (active)
[2]
  AC50: 5.03 µM (active)
[3]
  outcome: inactive

## CCN(CC)C(=O)SCc1ccc(Cl)cc1
[1]
  AC50: 7.71 µM (active)
[3]
  outcome: inactive

## CCCN(CCC)c1c([N+](=O)[O-])cc(C(F)(F)F)cc1[N+](=O)[O-]
[1]
  AC50: 25 µM (active)
[4]
  outcome: inactive
[3]
  outcome: inactive

## O=S1OCC2C(CO1)C1(Cl)C(Cl)=C(Cl)C2(Cl)C1(Cl)Cl (stereo not drawn)
[1]
  AC50: 10.9 µM (active)
[3]
  outcome: inactive

## CCCN(CCOc1c(Cl)cc(Cl)cc1Cl)C(=O)n1ccnc1
[5]
  AC50: 2.17 µM (active)
[1]
  AC50: 6.06 µM (active)
[6]
  AC50: 3.82 µM (active)
[7]
  AC50: 7.49 µM (active)
[2]
  AC50: 5.14 µM (active)
[8]
  outcome: inactive

## O=S(=O)(O)C(F)(F)C(F)(F)C(F)(F)C(F)(F)C(F)(F)C(F)(F)C(F)(F)C(F)(F)F
[2]
  outcome: inactive

## O=C(Nc1ccccc1)Nc1cnns1
[7]
  AC50: 5.31 µM (active)
[8]
  outcome: inactive
[3]
  outcome: inactive

## COP(=S)(OC)Oc1ccc(SC)c(C)c1
[1]
  AC50: 7.96 µM (active)
[8]
  outcome: inactive
[3]
  outcome: inactive

## Oc1ccc(Cl)cc1Cc1ccccc1
[9]
  AC50: 18.6 µM (active) [middle of 6 runs]
[1]
  AC50: 3.69 µM (active) [middle of 8 runs]
[6]
  outcome: inactive
[7]
  AC50: 13.8 µM (active)
  outcome: inactive
[2]
  AC50: 3.98 µM (active) [middle of 6 runs]
[4]
  outcome: inactive
[8]
  AC50: 12 µM (active)

## CCC(C)Nc1c([N+](=O)[O-])cc(C(C)(C)C)cc1[N+](=O)[O-] (stereo not drawn)
[1]
  AC50: 8.98 µM (active)
[8]
  AC50: 38.5 µM (active)
[3]
  outcome: inactive

## C[C@H]1[C@H](c2ccc(Cl)cc2)SC(=O)N1C(=O)NC1CCCCC1
[4]
  outcome: inactive
[8]
  outcome: inactive
[3]
  outcome: inactive

## O=C(O)CCCOc1ccc(Cl)cc1Cl
[4]
  outcome: inactive
[8]
  outcome: inactive

## CC(C)N(C(=O)COc1nnc(C(F)(F)F)s1)c1ccc(F)cc1
[5]
  AC50: 7.81 µM (active)
[1]
  AC50: 13.6 µM (active)
[6]
  AC50: 8.58 µM (active)
[8]
  outcome: inactive
[3]
  outcome: inactive

## CC(C)OC(=O)Nc1cccc(Cl)c1
[1]
  AC50: 16.3 µM (active)
[2]
  AC50: 6.63 µM (active)
[8]
  outcome: inactive
[3]
  outcome: inactive
